About 14,000 (4.5%) of roughly 310,000 compounds showed an effect of 50% or more. Effects have a minus sign here. For the sample, strong results were picked, then their nearest neighbours and some compounds at random.
molecular target: human ether-à-go-go-related gene (hERG) potassium channel (human, UniProt Q12809); assay: primary screen, population patch clamp on CHO cells stably expressing hERG; higher = less effect of the substance
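Note: peak tail current of the secondary pulse compared with the same well before compound.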

Chain of human ether-à-go-go-related gene (hERG) potassium channel (Q12809 whole entry, looked up): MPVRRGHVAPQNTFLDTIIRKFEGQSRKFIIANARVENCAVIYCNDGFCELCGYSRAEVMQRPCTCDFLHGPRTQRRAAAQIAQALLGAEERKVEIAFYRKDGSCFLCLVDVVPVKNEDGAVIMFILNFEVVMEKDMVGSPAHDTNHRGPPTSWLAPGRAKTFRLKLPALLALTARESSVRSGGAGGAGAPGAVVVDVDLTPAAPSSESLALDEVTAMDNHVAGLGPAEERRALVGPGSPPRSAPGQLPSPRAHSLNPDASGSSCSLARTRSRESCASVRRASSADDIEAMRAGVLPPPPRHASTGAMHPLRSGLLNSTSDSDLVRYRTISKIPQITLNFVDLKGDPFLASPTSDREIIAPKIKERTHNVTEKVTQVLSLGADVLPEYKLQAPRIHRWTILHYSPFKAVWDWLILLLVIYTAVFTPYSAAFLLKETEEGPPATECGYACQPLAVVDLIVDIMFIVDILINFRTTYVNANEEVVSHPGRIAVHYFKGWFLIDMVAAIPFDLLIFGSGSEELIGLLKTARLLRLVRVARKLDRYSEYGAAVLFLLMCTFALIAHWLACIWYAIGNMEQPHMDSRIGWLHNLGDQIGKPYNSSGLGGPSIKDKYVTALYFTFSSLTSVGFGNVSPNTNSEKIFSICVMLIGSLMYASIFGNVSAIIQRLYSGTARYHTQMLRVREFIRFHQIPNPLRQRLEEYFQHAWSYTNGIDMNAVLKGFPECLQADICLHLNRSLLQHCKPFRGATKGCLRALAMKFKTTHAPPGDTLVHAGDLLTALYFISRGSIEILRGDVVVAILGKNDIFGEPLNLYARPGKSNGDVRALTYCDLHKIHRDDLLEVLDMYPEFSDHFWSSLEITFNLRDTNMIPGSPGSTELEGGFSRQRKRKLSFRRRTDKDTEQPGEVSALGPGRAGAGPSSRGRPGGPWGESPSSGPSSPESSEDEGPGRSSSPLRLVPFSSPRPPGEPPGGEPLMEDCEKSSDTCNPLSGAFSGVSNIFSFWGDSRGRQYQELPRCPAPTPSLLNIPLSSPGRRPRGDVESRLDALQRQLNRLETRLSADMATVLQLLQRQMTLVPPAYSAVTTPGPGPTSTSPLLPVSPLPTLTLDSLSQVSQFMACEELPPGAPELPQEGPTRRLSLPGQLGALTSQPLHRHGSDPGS

SMILES	hERG current change (%, negative = inhibition) at 10uM [%]
c1ccc(OCCN2CCN(Cc3nc(-c4ccc5c(c4)OCO5)no3)CC2)cc1	-51.5
CCc1nc(NCCCN2CCOCC2)c2oc3ccccc3c2n1	-26.6
Cc1ccc(NC(=O)N2CCC(C(=O)c3ccc(F)cc3)CC2)cc1	-3.84
O=c1c2ccccc2oc2ccc(NCCCN3CCOCC3)cc12	-41.9
CCN(CC(=O)Nc1cc(Cl)ccc1C)C(=O)c1cc([N+](=O)[O-])ccc1N1CCOCC1	-18.5
Cc1cc(C)n2c(Br)c(CSc3nc4ccccc4o3)nc2n1	-63.9
Fc1ccc(CSc2ccc3nnc(-c4cccnc4)n3n2)cc1	-71.5
O=C(C1CCN(S(=O)(=O)c2ccc(Br)s2)CC1)N1CCc2ccccc21	-46.8
COc1ccc(CN2CCN(C(=O)Cc3ccccc3)CC2)c(OC)c1	-31.5
CC1CCCCN1CCNC(=O)c1ccc2c(=O)n(Cc3ccc(Cl)cc3)c(=S)[nH]c2c1 (stereo not shown)	-50.9
COc1cccc(C(=O)NC2CCN(CC(=O)NCc3ccccc3OC)CC2)c1	-10.7
Cc1ccc(OCC(O)Cn2c(N3CCCCC3)nc3c2c(=O)[nH]c(=O)n3C)cc1 (stereo not shown)	9.46
Cc1ccc(NC2=NC(c3ccc(F)cc3)n3c(nc(C)cc3=O)N2)c(C)c1 (stereo not shown)	21.8
O=C(O)c1ccccc1C(=O)c1ccc(Sc2ccc(Cl)cc2)c([N+](=O)[O-])c1	6.94
O=C(NCC1CCN(Cc2cccc(Cl)c2)CC1)Nc1ccc(Cl)cc1	-76.2
Cc1cccc(-n2c(N)c(C(=O)NCCN3CCOCC3)c3nc4ccccc4nc32)c1	-57.1
CCc1nc(NCCO)c(C#N)c2c1CCCC2	13.4
Cc1ccc(S(=O)(=O)NC(CC(=O)O)c2ccccc2)c(C)c1 (stereo not shown)	5.52
CCC(C)OC(=O)C[N+](C)(C)CCOC1CC2CCC1(C)C2(C)C.[Cl-] (stereo not shown)	-17.3
CCC(=O)Oc1ccc(C(=O)Nc2ccccc2C(=O)NCC(C)C)cc1	15.6
C/C=C\C=C\C(=O)Nc1cccc(C2=NOC3(C2)C[C@@H](C(N)=O)N(C(=O)C(c2ccccc2)c2ccccc2)C3)c1 (stereo partly shown)	0.545
CC(=O)CCc1ccc(OCCCCN2CCC(Cc3ccccc3)CC2)cc1.O=C(O)C(=O)O	-79.5
COc1cccc(CC(Cc2nc3ccccc3[nH]2)c2nc3ccccc3[nH]2)c1 (stereo not shown)	-33
CCC(CC)NC(=O)c1nn(Cc2ccccc2)c(=O)c2ccccc12	10.9

SMILES	hERG current change (%, negative = inhibition) at 10uM [%]
CSc1cccc(NC(=O)C2CCCN(c3ncnc4c3nc3n4CCCCC3)C2)c1 (stereo not shown)	-47.9
CCOC(=O)c1sc2nc(CSc3ccccc3)nc(NCCN(C)C)c2c1C	-17.4
COc1ccc(C(CC(=O)NCCN2CCOCC2)NS(=O)(=O)c2ccc(C)cc2)cc1 (stereo not shown)	5.28
CCCOC(c1ccccc1)(c1ccccc1)C(Oc1nc(C)cc(C)n1)C(=O)O (stereo not shown)	21.5
Clc1ccc(OCCCCCN2CCOCC2)cc1	-37.6
O=C(CN1C(=O)c2ccccc2C1=O)N1CCN(c2nnc(-c3ccccc3)c3ccccc23)CC1	5.5
CSc1ccc(S(=O)(=O)N2CCC(C(=O)N3CCOCC3)CC2)cc1	2.57
CN(CCc1nc2ccccc2[nH]1)Cc1nc(CC2CC2)no1	-13.7
CCN(CC)CCNc1nc2c(c(=O)n(C)c(=O)n2C)n1C/C=C(/C)Cl	-58.9
O=C(Nc1ncc(Br)s1)C1CCCN1S(=O)(=O)c1cccc2cccnc12 (stereo not shown)	-3.36
CCN(CC)S(=O)(=O)c1cc(NS(=O)(=O)c2cccc(Cl)c2Cl)ccc1C	-1.79
CC(OC(=O)C1CCC(=O)N1)C(=O)Nc1cc(Cl)cc(Cl)c1 (stereo not shown)	2.72
O=C(NC1CCN(CC(=O)N(c2ccccc2)c2ccccc2)CC1)c1ccc([N+](=O)[O-])cc1	-78
CC1CCC(NC(=O)c2cc(C3CC3)nn2-c2ccccc2)CC1 (stereo not shown)	-34.9
COc1ccc(N2CCN(CC(=O)Nc3c(C)cc(C)cc3C)CC2)cc1	0.738
CC(C)OC(=O)NCCOC(=O)Nc1ccccc1Cl	21.6
Cc1ccccc1C(=NCCCN(C)C)c1ccccc1C.Cl	-21.7
CCOc1ccc(C(N)=O)cc1OC	6.13
O=C(NCCc1c[nH]c2ccccc12)c1ccccc1	4.79
O=C(c1c(F)cccc1F)N1CCC(n2nnc3cc(C(F)(F)F)ccc32)CC1	-21.4
O=C(O)c1ccc(N2C(=O)CC(N3CCN(c4ccc(Cl)cc4)CC3)C2=O)cc1 (stereo not shown)	6.79
COc1cccc(OC)c1OCCCCN1CCC(Cc2ccccc2)CC1.O=C(O)C(=O)O	-81.9
CN(CCc1ccccn1)C(=O)c1ccc(OC2CCN(Cc3ccccn3)CC2)cc1	4.04
CCN(CC)CCCn1c2c(c(SCC(=O)Nc3ccc4c(c3)OCCO4)nc1=O)CCC2	-43.4

SMILES	hERG current change (%, negative = inhibition) at 10uM [%]
O=C(C[n+]1ccc2ccccc2c1)c1ccc(NC(=O)c2ccccc2)cc1.[Br-]	-0.135
Cc1csc(NC(=O)CCCNC(=O)c2ccc(Cl)cc2)n1	-23.6
CCCCCCCC(=O)N1c2ccccc2NC(=O)C1CC(=O)Nc1ccc(C(=O)O)cc1 (stereo not shown)	13.6
C=CCc1ccc(OCCOCCOc2cccc3ccc(C)nc23)c(OC)c1.O=C(O)C(=O)O	-61.6
O=C(CNc1cc(S(=O)(=O)N2CCCC2)ccc1OCC(F)(F)F)Nc1cc(Cl)cc(Cl)c1	6.5
Cc1ccc(CSCc2ccc(C(=O)NCCCN3CCOCC3)o2)cc1	-51.8
O=S(=O)(Nc1ccc(Cl)cc1)c1cccc2cccnc12	12.8
Cc1cc(C)c(NC(=O)COC(=O)c2ccc([N+](=O)[O-])s2)c(C)c1	0.0437
COCCn1c(SC(C)C(=O)NCC2CCCO2)nc2scc(-c3ccc(F)cc3)c2c1=O (stereo not shown)	-66.5
CN1CCN(C(=O)COc2ccc(N(C)S(=O)(=O)c3ccc(F)cc3)cc2)CC1	-4.56
Cc1nc2cc(NC(=O)COc3ccccc3C#N)ccc2n1-c1ccccc1	-4.85
Cc1ccc(NC(=O)COC(=O)C2CC3C=CC2C3)cc1S(=O)(=O)N1CCCCC1 (stereo not shown)	-7.32
COc1ccccc1CNc1ncnc2c1cnn2-c1ccccc1	-12.1
O=C(NCCCN1CCOCC1)c1cc2c([nH]c3ccccc32)c(-c2cccc(Br)c2)n1	-40.8
CCN(CC(=O)NCc1cccs1)C(=O)c1ccc(S(=O)(=O)N(C)C)cc1	48.6
O=C(O)c1ccc2c(c1)SC1=NS(=O)(=O)CCN12	8.48
CC(=O)NC(=S)Nc1cc(C(=O)O)ccc1Cl	-64.9
CC(=O)Nc1ccccc1C(=O)C(=O)Nc1cccc(C(=O)NCc2ccc(C)cc2)c1	-58.3
CCN(CCCNC(=O)C1CCC(=O)N1Cc1ccccc1Cl)c1cccc(C)c1 (stereo not shown)	-64.5
O=C(CSc1nnnn1-c1cccc2ccccc12)N1CCOCC1	-25
O=C1c2ccccc2C2(c3ccccc3)NCCN12 (stereo not shown)	5.86
CN(C)c1nnnn1-c1ccc(OC(F)(F)F)cc1	-9.73
COc1ccc(C(=O)NCCc2nc3cc([N+](=O)[O-])ccc3n2C)cc1	-39.9
C=CCNC(=O)c1c(Cl)cnn1-c1ccc(C)cc1	-4.22

SMILES	hERG current change (%, negative = inhibition) at 10uM [%]
CCC(=O)N1CC2(c3ccccc3)CN(C(=O)CC)CC(c3ccccc3)(C1)C2=O	5.6
O=C1CSC(=S)N1Cc1cccnc1	-2.25
COc1ccc(-c2csc3ncnc(N4CCN(c5ccccc5)CC4)c23)cc1	12.3
Cc1ccc(C)c(NC2=NCCCS2)c1	1.48
CCCCNc1nc(CC)c2c(c1C#N)CCCC2	8.24
COc1ccc(Nc2nc(N)c(C(=O)c3ccc(F)cc3)s2)cc1	25.9
O=C(c1cccn2c(=O)c3ccccc3nc12)N1CCC2(CC1)OCCO2	5.98
COc1cccc(-c2nc(CS(=O)(=O)CC(=O)NCCCN3CCOCC3)c(C)o2)c1	7.17
Cc1cccc(-c2onc3ccc(C4(C)OCCO4)cc23)c1	-1.6
CCN(CCCNC(=O)Cn1ncc2c([nH]c3ccc(C)cc32)c1=O)Cc1ccccc1	-58.5
CCC(=O)Nc1ccc(OCC2CCCO2)cc1 (stereo not shown)	7.08
CCn1c(SCC(=O)N2CCN(c3cccc(Cl)c3)CC2)nc2ccccc2c1=O	-39.1
Cc1cc(C)c(C#N)c(N2CCSCC2)n1	4.36
Cc1ccc(Cl)cc1NC(=O)COC(=O)C1CCCC1	-75.8
COc1ccc2c(C)c(C)c(=O)oc2c1OC	3.4
O=C(CN1CCN(S(=O)(=O)c2ccc(Cl)c(Cl)c2)CC1)N1CCCCC1	-53.5
Cc1cccc(NC(=O)c2cccc(S(=O)(=O)N(C)c3ccccc3)c2)n1	-28.7
CCN(CC(=O)NCc1cccs1)C(=O)COc1cccc(C(F)(F)F)c1	-38.2
Cc1cccc(NC(=O)COc2ccccc2C(=O)NC(C)c2ccccc2)c1 (stereo not shown)	-8.56
CC(=O)N1CCN(C(=O)CSc2nc3c(cnn3-c3ccccc3)c(=O)[nH]2)CC1	-9.1
COc1ccc(/C=N/Nc2ncc(C(F)(F)F)cc2Cl)c(OC)c1OC	-1.15
CCN(CC)C(=O)CN1CCC(c2nc3cc(C)c(C)cc3[nH]2)CC1	-15.7

Source: publication PMC4336329 (PLoS ONE, 2015)
